Results from PubChem BioAssay AID624311 (Broad Institute, 2012).
The source made the active and inactive calls.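 The calls were made as follows: active = fluorescence dropping 30% or more below neutral controls, activity change at or below -30%; inactive = the rest.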

Target: Protein disulfide-isomerase (Homo sapiens) (UniProt P07237)
Experiment: PDI-driven insulin aggregation, ProteoStat dye readout – biochemical, fluorescence, dry powder samples, orthogonal assay for PDI inhibitor project, confirmation (AID 624311)

Protein disulfide-isomerase (Homo sapiens), sequence (P07237 whole entry, looked up): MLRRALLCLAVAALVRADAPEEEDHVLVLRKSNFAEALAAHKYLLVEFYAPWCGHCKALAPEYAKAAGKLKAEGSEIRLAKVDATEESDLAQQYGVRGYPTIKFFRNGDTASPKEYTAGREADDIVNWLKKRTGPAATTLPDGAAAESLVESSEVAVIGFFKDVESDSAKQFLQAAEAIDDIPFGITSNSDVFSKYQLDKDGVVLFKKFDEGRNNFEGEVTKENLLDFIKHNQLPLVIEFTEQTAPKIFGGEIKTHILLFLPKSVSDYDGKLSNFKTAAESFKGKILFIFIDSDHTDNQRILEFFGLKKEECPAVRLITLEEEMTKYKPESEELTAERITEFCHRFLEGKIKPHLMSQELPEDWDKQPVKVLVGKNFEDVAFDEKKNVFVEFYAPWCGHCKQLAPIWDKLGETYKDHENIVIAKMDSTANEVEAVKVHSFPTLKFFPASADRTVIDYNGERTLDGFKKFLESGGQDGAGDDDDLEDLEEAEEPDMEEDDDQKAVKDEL

With `C[C@H]1CN([C@@H](C)CO)C(=O)c2cccc(NS(C)(=O)=O)c2O[C@H]1CN(C)Cc1ccc(Oc2ccccc2)cc1` the outcome was “inactive”.
